Data: PubChem BioAssay AID1159580 (chemical genetic matrix, 2015)
About 2,000 (36%) of roughly 5,500 compounds were called active. Roughly 18% stayed inconclusive and do not appear here. This is one part of the list. Values without a mark were called inactive. Cut-off read from the data, not from the text of the source: active = normalized growth mostly below about 0.91 (no sharp cut-off); inconclusive = no clear call, values can overlap the other calls; inactive = mostly above about 0.92.

Assay: chemical genetic growth profiling, strain panel (AID 1159580);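 note: tested at 20 µM; growth read once vehicle control cultures reached saturation at 30 °C; 1 = growth at the plate median or of vehicle wells; lower values mean less growth of the strain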
Conditions: S. cerevisiae deletion strains, growth OD
[1] = locus YAL040C, strain CLN3, stronger effect = lower value
[2] = locus YCL061C, strain MRC1 (second series), stronger effect = lower value
[3] = locus YDR363W, strain ESC2, stronger effect = lower value
[4] = locus YER002W, strain NOP16, stronger effect = lower value
[5] = locus YMR307W, strain GAS1, stronger effect = lower value
[6] = locus YNL153C, strain GIM3, stronger effect = lower value
[7] = locus YNL175C, strain NOP13, stronger effect = lower value
[8] = locus YNL197C, strain WHI3, stronger effect = lower value
[9] = locus YNL224C, strain SQS1, stronger effect = lower value
[10] = locus YOR083W, strain WHI5 (second series), stronger effect = lower value
[11] = locus YPL055C, strain LGE1, stronger effect = lower value
[12] = locus YPL241C, strain CIN2, stronger effect = lower value
[13] = locus YAR019C, strain CDC15, stronger effect = lower value
[14] = locus YBL105C, strain PKC1, stronger effect = lower value
[15] = locus YBR135W, strain CKS1, stronger effect = lower value
[16] = locus YBR136W, strain MEC1, stronger effect = lower value
[17] = locus YBR160W, strain CDC28, stronger effect = lower value
[18] = locus YDL017W, strain CDC7, stronger effect = lower value
[19] = locus YDL028C, strain MPS1, stronger effect = lower value
[20] = locus YDL101C, strain DUN1, stronger effect = lower value
[21] = locus YDL108W, strain KIN28, stronger effect = lower value
[22] = locus YDL132W, strain cdc53, stronger effect = lower value
[23] = locus YDL214C, strain PRR2, stronger effect = lower value
[24] = locus YDR052C, strain DBF4, stronger effect = lower value
[25] = locus YDR054C, strain cdc34, stronger effect = lower value
[26] = locus YDR226W, strain ADK1, stronger effect = lower value
[27] = locus YDR477W, strain SNF1, stronger effect = lower value
[28] = locus YER123W, strain YCK3, stronger effect = lower value
[29] = locus YER133W, strain GLC7, stronger effect = lower value
[30] = locus YFL009W, strain cdc4, stronger effect = lower value
[31] = locus YFL029C, strain CAK1, stronger effect = lower value
[32] = locus YFR003C, strain YPI1, stronger effect = lower value
[33] = locus YFR019W, strain FAB1, stronger effect = lower value
[34] = locus YFR028C, strain CDC14, stronger effect = lower value
[35] = locus YGR040W, strain KSS1, stronger effect = lower value
[36] = locus YGR052W, strain FMP48, stronger effect = lower value
[37] = locus YGR092W, strain DBF2, stronger effect = lower value
[38] = locus YHR030C, strain SLT2, stronger effect = lower value
[39] = locus YHR079C, strain IRE1, stronger effect = lower value
[40] = locus YHR082C, strain KSP1, stronger effect = lower value
[41] = locus YHR205W, strain SCH9, stronger effect = lower value
[42] = locus YIL147C, strain SLN1, stronger effect = lower value
[43] = locus YJL095W, strain BCK1, stronger effect = lower value
[44] = locus YJL128C, strain PBS2, stronger effect = lower value
[45] = locus YJL157C, strain FAR1, stronger effect = lower value
[46] = locus YJR016C, strain ILV3, stronger effect = lower value
[47] = locus YJR066W, strain TOR1 (second series), stronger effect = lower value
[48] = locus YJR066W, strain TOR1, stronger effect = lower value
[49] = locus YKL048C, strain ELM1, stronger effect = lower value
[50] = locus YKL067W, strain YNK1, stronger effect = lower value
[51] = locus YKL101W, strain HSL1, stronger effect = lower value
[52] = locus YKL193C, strain SDS22, stronger effect = lower value
[53] = locus YKL203C, strain TOR2, stronger effect = lower value
[54] = locus YLR113W, strain HOG1, stronger effect = lower value
[55] = locus YLR133W, strain CKI1, stronger effect = lower value
[56] = locus YLR403W, strain SFP1, stronger effect = lower value
[57] = locus YML070W, strain DAK1, stronger effect = lower value
[58] = locus YMR001C, strain CDC5, stronger effect = lower value
[59] = locus YMR205C, strain PFK2 (second series), stronger effect = lower value
[60] = locus YMR277W, strain FCP1, stronger effect = lower value
[61] = locus YNL006W, strain LST8, stronger effect = lower value
[62] = locus YNL020C, strain ARK1, stronger effect = lower value
[63] = locus YNL161W, strain CBK1, stronger effect = lower value
[64] = locus YNL183C, strain NPR1, stronger effect = lower value
[65] = locus YNL207W, strain RIO2, stronger effect = lower value
[66] = locus YNL222W, strain SSU72, stronger effect = lower value
[67] = locus YNL307C, strain MCK1 (second series), stronger effect = lower value
[68] = locus YOL078W, strain AVO1, stronger effect = lower value
[69] = locus YOL136C, strain PFK27, stronger effect = lower value
[70] = locus YOR061W, strain CKA2, stronger effect = lower value
[71] = locus YOR119C, strain RIO1, stronger effect = lower value
[72] = locus YOR231W, strain MKK1, stronger effect = lower value
[73] = locus YOR329C, strain SCD5, stronger effect = lower value
[74] = locus YPL031C, strain PHO85, stronger effect = lower value
[75] = locus YPL153C, strain RAD53, stronger effect = lower value
[76] = locus YPL204W, strain HRR25, stronger effect = lower value
[77] = locus YPL209C, strain IPL1, stronger effect = lower value
[78] = locus YPL256C, strain CLN2, stronger effect = lower value
[79] = locus YPR025C, strain CCL1, stronger effect = lower value
[80] = locus YPR106W, strain ISR1, stronger effect = lower value
[81] = locus YPR111W, strain DBF20, stronger effect = lower value
[82] = strain NNK1, stronger effect = lower value
[83] = strain TSCII, stronger effect = lower value

NC(=O)c1ncn(C2OC(CO)C(O)C2O)n1 (stereo unspecified)
normalized growth [1]: 1.01
normalized growth [2]: 1
normalized growth [3]: 1
normalized growth [4]: 0.996
normalized growth [5]: 1.01
normalized growth [6]: 1.03
normalized growth [7]: 1.01
normalized growth [8]: 1.01
normalized growth [9]: 1.02
normalized growth [10]: 1.02
normalized growth [11]: 1

COc1cc2c(CCNC(C)=O)c[nH]c2cc1Cl
normalized growth [1]: 0.983
normalized growth [3]: 1.03
normalized growth [4]: 0.956
normalized growth (locus YGR078C, strain PAC10, stronger effect = lower value): 1.01
normalized growth [5]: 1.01
normalized growth [6]: 0.926
normalized growth [7]: 0.989
normalized growth [8]: 0.989
normalized growth [9]: 1
normalized growth (locus YNL322C, strain KRE1, stronger effect = lower value): 0.998
normalized growth [10]: 1.03
normalized growth [12]: 0.996

O=S1(=O)N(CCN2CC=C(c3c[nH]c4cc(F)ccc34)CC2)c2cccc3c2N1CCC3
normalized growth [1]: 0.981
normalized growth [2]: 0.987
normalized growth [3]: 0.997
normalized growth (locus YJR075W, strain HOC1, stronger effect = lower value): 1
normalized growth [6]: 0.851
normalized growth [7]: 0.987
normalized growth [8]: 0.994
normalized growth [9]: 1.02
normalized growth [10]: 0.958
normalized growth [11]: 0.951
normalized growth [12]: 0.977

N#CC(C#N)=Cc1c(-c2ccccc2Cl)[nH]c2ccccc12
normalized growth [13]: 0.968
normalized growth [14]: 0.962
normalized growth [15]: 0.965
normalized growth [16]: 0.97
normalized growth [17]: 0.969
normalized growth [18]: 0.976
normalized growth [19]: 0.972
normalized growth [20]: 0.973
normalized growth [21]: 0.975
normalized growth [22]: 0.969
normalized growth [23]: 0.919
normalized growth [24]: 0.98
normalized growth [25]: 0.931
normalized growth [26]: 0.956
normalized growth [27]: 0.901
normalized growth [28]: 0.889
normalized growth [29]: 0.93
normalized growth [30]: 0.955
normalized growth [31]: 0.96
normalized growth [32]: 0.976
normalized growth [33]: 0.924
normalized growth [34]: 0.965
normalized growth [35]: 0.907
normalized growth [36]: 0.942
normalized growth [37]: 0.938
normalized growth [38]: 0.654 (active)
normalized growth [39]: 0.812
normalized growth [40]: 0.932
normalized growth [41]: 0.836
normalized growth [42]: 0.971
normalized growth [43]: 0.822
normalized growth [44]: 0.958
normalized growth [45]: 0.923
normalized growth [46]: 0.956
normalized growth [47]: 0.897
normalized growth [48]: 0.902
normalized growth [49]: 0.926
normalized growth [50]: 0.918
normalized growth [51]: 0.899
normalized growth [52]: 0.967
normalized growth [53]: 0.961
normalized growth [54]: 0.821 (active)
normalized growth [55]: 0.905
normalized growth [56]: 0.904
normalized growth [57]: 0.886
normalized growth [58]: 0.969
normalized growth [59]: 0.919
normalized growth [60]: 0.967
normalized growth [61]: 0.96
normalized growth [62]: 0.882
normalized growth [63]: 0.966
normalized growth [64]: 0.853
normalized growth [65]: 0.974
normalized growth [66]: 0.967
normalized growth [67]: 0.84
normalized growth [68]: 0.962
normalized growth [69]: 0.87
normalized growth [70]: 0.897
normalized growth [71]: 1
normalized growth [72]: 0.867
normalized growth [73]: 0.968
normalized growth [74]: 0.907
normalized growth [75]: 0.905
normalized growth [76]: 0.884
normalized growth [77]: 0.973
normalized growth [78]: 0.779 (active)
normalized growth [79]: 0.961
normalized growth [80]: 0.954
normalized growth [81]: 0.927
normalized growth [82]: 0.959
normalized growth [83]: 0.964

O=C(Nc1cc(Cl)ccc1O)c1ccccc1CSc1ccc(Cl)cc1
normalized growth [13]: 0.977
normalized growth [14]: 0.984
normalized growth [15]: 0.985
normalized growth [16]: 0.98
normalized growth [17]: 0.979
normalized growth [18]: 0.986
normalized growth [19]: 0.985
normalized growth [20]: 0.989
normalized growth [21]: 0.981
normalized growth [22]: 0.988
normalized growth [23]: 0.823
normalized growth [24]: 0.983
normalized growth [25]: 0.979
normalized growth [26]: 0.976
normalized growth [27]: 0.8
normalized growth [28]: 0.749
normalized growth [29]: 0.839
normalized growth [30]: 0.981
normalized growth [31]: 0.977
normalized growth [32]: 0.979
normalized growth [33]: 0.753 (active)
normalized growth [34]: 0.986
normalized growth [35]: 0.794
normalized growth [36]: 0.685
normalized growth [37]: 0.571
normalized growth [38]: 0.29 (active)
normalized growth [39]: 0.683
normalized growth [40]: 0.652
normalized growth [41]: 0.785
normalized growth [42]: 0.981
normalized growth [43]: 0.502
normalized growth [44]: 0.922
normalized growth [45]: 0.783
normalized growth [46]: 0.987
normalized growth [47]: 0.765
normalized growth [48]: 0.647
normalized growth [49]: 0.888
normalized growth [50]: 0.835
normalized growth [51]: 0.633 (active)
normalized growth [52]: 0.988
normalized growth [53]: 0.784
normalized growth [54]: 0.52 (active)
normalized growth [55]: 0.776
normalized growth [56]: 0.763
normalized growth [57]: 0.714
normalized growth [58]: 0.981
normalized growth [59]: 0.851
normalized growth [60]: 0.983
normalized growth [61]: 0.98
normalized growth [62]: 0.689 (active)
normalized growth [63]: 0.97
normalized growth [64]: 0.689
normalized growth [65]: 0.97
normalized growth [66]: 0.983
normalized growth [67]: 0.565 (active)
normalized growth [68]: 0.986
normalized growth [69]: 0.753
normalized growth [70]: 0.603 (active)
normalized growth [71]: 0.861
normalized growth [72]: 0.699
normalized growth [73]: 0.975
normalized growth [74]: 0.738
normalized growth [75]: 0.747
normalized growth [76]: 0.731
normalized growth [77]: 0.981
normalized growth [78]: 0.551 (active)
normalized growth [79]: 0.979
normalized growth [80]: 0.979
normalized growth [81]: 0.954
normalized growth [82]: 0.961
normalized growth [83]: 0.981
